The values that follow come from PubChem BioAssay (Tox21).

Where “and” joins values, the source holds several entries; their conditions need not be identical. Identical values can stand only once. Records with an inconclusive call do not appear. The source holds several records for some structures; these can differ, active in one and inactive in another. Calls of active or inactive are those of the source. Unless noted, calls come from the whole dose curve; as a rule, active = well fitted curve in the direction sought with a large enough effect in the repeat runs; inconclusive = weak or mixed curves; inactive = no such curve, though single readings can be large; an effect the other way counts as inactive or inconclusive.

A short description of assay [1]: qHTS assay for small molecules that induce genotoxicity in human embryonic kidney cells expressing luciferase-tagged ATAD5 (AID 651632). Note: nearly all actives have a fitted effect of over 15% in size. In short, it runs like this: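 Increased luciferase signal from ATAD5-tagged reporter cells indicates DNA-damage-driven ATAD5 induction. HEK293T cells are treated for 16 hr at 37C before detection with Amplite.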
A short description of assay [2]: qHTS assay for small molecule agonists of the p53 signaling pathway - cell viability (AID 651633; calls by dose curve; note: nearly all actives have a fitted effect of over 30% in size; note: potency is the fitted concentration of half-maximal effect). In short, it runs like this: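 p53RE-bla cells, seeded at 4,000 per well and rested 5 h at 37 C/5% CO2, received compounds in DMSO for 16 h at 37 C. CellTiter-Glo was then added, and luminescence was read after 30 min at room temperature to gauge cytotoxicity.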
Assay [3] in a line: qHTS assay for small molecules that induce genotoxicity in human embryonic kidney cells expressing luciferase-tagged ATAD5 - cell viability (AID 651634; calls by dose curve; note: nearly all actives have a fitted effect of over 25% in size; note: potency is the fitted concentration of half-maximal effect). In short, it runs like this: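 Cytotoxicity counterscreen in HEK293T cells bearing an ATAD5-luciferase reporter: live-cell protease activity measured by CellTiter-Fluor fluorescence after 15.5 hr compound exposure.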
For orientation: Quantitative high-throughput screening tests each substance at several concentrations.

Assay [4] can be described thus: qHTS assay for small molecule disruptors of the mitochondrial membrane potential - cell viability (AID 720634; calls by dose curve; note: nearly all actives have a fitted effect of over 20% in size; note: potency is the fitted concentration of half-maximal effect). In short, it runs like this: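 After overnight attachment at 37 C, HepG2 cells received compound or DMSO vehicle for 1 hr. Viability is then taken from ATP-driven luminescence following a 30 min room-temperature CellTiter-Glo step.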
Assay [5] in a line: qHTS assay for small molecule disruptors of the mitochondrial membrane potential (AID 720635). Note: potency is the fitted concentration of half-maximal effect. In short, it runs like this:
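HepG2 cells (2,000/well) attached overnight at 37C, then took compound for 1 hr at 37C, 5% CO2. Mito-MPS dye was added for 30 min; fluorescence was read at 490/535 nm (monomers) and 540/590 nm (aggregates).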

Assay [6] is described as follows: qHTS assay to test for compound auto fluorescence at 590 nm (red) in HepG2 cells (AID 720674). In short, it runs like this: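 Rose Bengal sodium served as the red fluorophore standard. HepG2 monolayers (overnight attachment, MEM with 10% FBS) were exposed to test compounds for 1 hr at 37 C and read at Ex 540/Em 590 nm.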
Assay [7] is described as follows: qHTS assay to test for compound auto fluorescence at 535 nm (green) in HepG2 cells (AID 720675). Note: potency is the fitted concentration of half-maximal effect.
Assay [8] is described as follows: qHTS assay to test for compound auto fluorescence at 460 nm (blue) in HEK293 cells (AID 720678). Note: potency is the fitted concentration of half-maximal effect. In short, it runs like this: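 Intrinsic compound fluorescence is recorded in live HEK293 cultures after overnight incubation at 37C, 5% CO2, using excitation 405 nm and emission 460 nm. Values are referenced to triamterene.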
Assay [9] can be described thus: qHTS assay to test for compound auto fluorescence at 590 nm (red) in HEK293 cells (AID 720679). In short, it runs like this: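 Red autofluorescence, HEK293 cells: 2,000 cells/well; attach 4-5 hr 37C; add 23 nL cpd or DMSO; incubate o/n 37C 5% CO2; read Ex540/Em590; Rose Bengal sodium reference.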
Assay [10] in a line: qHTS assay to test for compound auto fluorescence at 535 nm (green) in HEK293 cells (AID 720680). Note: potency is the fitted concentration of half-maximal effect.
The nature of assay [11]: qHTS assay to test for compound auto fluorescence at 460 nm (blue) in HEK293 cell free culture (AID 720681). Note: potency is the fitted concentration of half-maximal effect. In short, it runs like this:
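Test compounds were pinned into cell-free culture medium (DMEM with 10% FBS) and fluorescence was read directly at Ex/Em 405/460 nm. Signals were expressed as fluorescence equivalents of triamterene, with DMSO vehicle as control.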

Assay [12] in a line: qHTS assay to test for compound auto fluorescence at 535 nm (green) in HEK293 cell free culture (AID 720682). Note: potency is the fitted concentration of half-maximal effect. In short, it runs like this:
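No cells present: wells hold DMEM supplemented with 10% FBS, into which compound or vehicle is pinned. Green emission is then recorded (485 nm excitation, 535 nm emission) and scaled to fluorescein.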

The nature of assay [13]: qHTS assay to test for compound auto fluorescence at 590 nm (red) in HEK293 cell free culture (AID 720683). The method in brief:
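Tox21 10K library compounds were pinned into cell-free DMEM with 10% FBS and fluorescence was read at excitation 540 nm. Activity is expressed as Rose Bengal sodium equivalency.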

A short description of assay [14]: qHTS assay to test for compound auto fluorescence at 590 nm (red) in HepG2 cell free culture (AID 720684). The method in brief:
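Red fluorescence (540 nm excitation, 590 nm emission) was measured after compound transfer into cell-free MEM supplemented with 10% FBS. Values are equivalencies against Rose Bengal sodium.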

Assay [15] is described as follows: qHTS assay to test for compound auto fluorescence at 460 nm (blue) in HepG2 cell free culture (AID 720685). Note: potency is the fitted concentration of half-maximal effect. In short, it runs like this:
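Compound (23 nL) or DMSO pinned into cell-free MEM with 10% FBS; blue fluorescence read at 405/460 nm excitation/emission, expressed as auto-fluorescence equivalency to triamterene.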

The nature of assay [16]: qHTS assay to test for compound auto fluorescence at 535 nm (green) in HepG2 cell free culture (AID 720686). Note: potency is the fitted concentration of half-maximal effect.
Assay [17] can be described thus: qHTS assay to test for compound auto fluorescence at 460 nm (blue) in HepG2 cells (AID 720687). Note: potency is the fitted concentration of half-maximal effect. The method in brief:
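Cells (2,000/well in MEM with 10% FBS) attached overnight at 37 C, then were exposed to compound or DMSO for 1 hr at 37 C, 5% CO2. Fluorescence read at Ex/Em 405/460 nm, expressed as triamterene-equivalent signal.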

Assay [18] is described as follows: qHTS assay for small molecule agonists of the p53 signaling pathway (AID 651631; calls by dose curve; note: nearly all actives have a fitted effect of over 15% in size; note: potency is the fitted concentration of half-maximal effect). The method in brief:
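Agonist mode screen using a stably integrated beta-lactamase gene under p53 response elements in HCT-116 cells. Compound exposure lasts 16 h at 37 °C; fluorescence intensity is measured following 2 h FRET substrate loading.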

Assay [19] concerns the target Glucocorticoid receptor (Homo sapiens) (UniProt P04150). The assay can be described thus: qHTS assay to identify small molecule agonists of the glucocorticoid receptor (GR) signaling pathway (AID 720691; active = well fitted activation curve with a large enough effect in the signal ratio in the repeat runs, not every such curve was filed as active; the % refers to the signal ratio). The settings on record: GR-bla HeLa, beta-lactamase reporter ratio, 18 h; activation: at 62.4 µM (top of the series). The method in brief:
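Agonist mode in a HeLa line carrying a GRE-controlled beta-lactamase reporter. Compounds act for 18 h at 37 C before a 2 h room-temperature FRET substrate step and fluorescence reading.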

Assay [20] shares this target. Nature of the assay: qHTS assay to identify small molecule antagonists of the glucocorticoid receptor (GR) signaling pathway (AID 720692; active = well fitted inhibition curve with a large enough effect in the signal ratio in the repeat runs, not every such curve was filed as active; the % refers to the signal ratio). In short, it runs like this: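 Cells plated, rested 4 h at 37 C/5% CO2; compounds in DMSO pin-transferred; dexamethasone added to 5 nM final; 18 h at 37 C; B/G FRET substrate added, 2 h room temperature; fluorescence measured.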
Tags give direction and shape of the fitted curve or compound fluorescence and quenching.

Sequence of Glucocorticoid receptor (Homo sapiens) (P04150 whole entry, looked up): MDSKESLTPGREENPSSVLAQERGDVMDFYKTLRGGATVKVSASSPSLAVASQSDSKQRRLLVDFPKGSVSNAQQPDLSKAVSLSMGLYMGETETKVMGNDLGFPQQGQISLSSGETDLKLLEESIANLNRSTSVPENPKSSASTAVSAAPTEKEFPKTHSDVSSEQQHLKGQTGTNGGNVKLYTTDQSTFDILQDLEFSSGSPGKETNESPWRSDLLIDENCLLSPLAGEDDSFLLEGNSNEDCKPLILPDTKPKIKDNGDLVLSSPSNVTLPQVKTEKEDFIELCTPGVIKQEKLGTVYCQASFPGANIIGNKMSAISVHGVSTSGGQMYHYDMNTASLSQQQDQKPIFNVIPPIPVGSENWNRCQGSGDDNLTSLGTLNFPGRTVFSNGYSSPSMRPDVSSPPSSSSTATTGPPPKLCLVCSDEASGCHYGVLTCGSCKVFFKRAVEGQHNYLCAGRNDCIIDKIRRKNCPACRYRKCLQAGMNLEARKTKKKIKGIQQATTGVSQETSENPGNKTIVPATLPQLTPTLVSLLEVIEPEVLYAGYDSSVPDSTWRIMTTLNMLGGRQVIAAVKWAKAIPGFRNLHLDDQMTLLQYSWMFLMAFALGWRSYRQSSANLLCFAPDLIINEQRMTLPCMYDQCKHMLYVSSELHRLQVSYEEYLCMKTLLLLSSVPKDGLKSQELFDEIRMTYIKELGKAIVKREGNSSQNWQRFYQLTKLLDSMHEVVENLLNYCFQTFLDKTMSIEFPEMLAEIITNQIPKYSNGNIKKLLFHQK

`O=C1c2c(O)ccc([N+](=O)[O-])c2C(=O)c2c([N+](=O)[O-])ccc(O)c21`: the Potency entry in assay [1], in [6], in assay [7], in [8], in assay [9] and in assay [10] was “inactive” in each case. The Potency entry in [11], in [12], in assay [13], in assay [14], in assay [15] and in assay [16] was “inactive” in each case. Moreover, the Potency entry in assay [17] is “inactive”. Besides, the Potency in [2] is 8.56 µM (active); in assay [3], 9.6 µM (active); in assay [4], 30.4 µM (active); in assay [5], 54 nM (active).
In the case of `C[n+]1c2cc(N)ccc2cc2ccc(N)cc21` (tested in a mixture with another compound), the Potency was 7.5 µM (active) in [18]; 668 nM (active) in assay [5]; 14.1 µM (active) in [7]; 12.6 µM [fluorescent] (active) in assay [8]; 12.6 µM [fluorescent] (active) in assay [10]; 11.2 µM (active) in [11]. For the same molecule, the Potency was 12.6 µM [fluorescent] (active) in [12], 11.2 µM [fluorescent] (active) in [15], 12.6 µM [fluorescent] (active) in assay [16] and 14.1 µM [fluorescent] (active) in [17]. Besides, the Potency entry in assay [4], in assay [9], in assay [13] and in assay [14] was “inactive” each time.
`O=Nc1ccc(NO)cc1`: the Potency result in assay [1], in [2], in assay [3], in [4], in assay [6] and in assay [7] was “inactive” each time. Further, the Potency entry in [8], in assay [9], in assay [10], in assay [11], in [12] and in [13] was “inactive” throughout. Also, the Potency result in [14], in assay [15], in [16], in assay [17] and in [19] was “inactive” each time. Moreover, the Potency in assay [5] is 50500 nM (active).
For the molecule `CCCCCCCOC(=O)c1ccc(O)cc1`, the Potency result in [1], in assay [3], in [6], in [7], in assay [8] and in assay [9] was “inactive” throughout. In addition, the Potency entry in assay [10], in assay [11], in assay [12], in assay [13], in [14] and in assay [15] was “inactive” in each case. In addition, the Potency entry in assay [16] and in [17] was “inactive” throughout. Further, the Potency result in [2] was “inactive and 61.1 µM (active)”; in [4], 27.3 µM (active); in assay [5], 8.64 µM (active) and 8.63 µM (active).
For the molecule `O=C(NO)c1ccccc1`, in [18], the Potency is 65.3 µM (active). The Potency result in assay [3], in assay [4], in assay [7], in assay [8], in assay [9] and in assay [10] was “inactive” in each case. For the same molecule, the Potency result in assay [11], in assay [12], in assay [13], in assay [14], in assay [15] and in assay [16] was “inactive” in each case. In addition, the Potency result in [17] and in assay [19] was “inactive” throughout.
For the molecule `O=C1OC(=O)c2cccc3cccc1c23`, the Potency result in assay [18], in assay [1], in [3], in assay [6], in assay [7] and in [8] was “inactive” in each case. Also, the Potency entry in assay [9], in assay [10], in assay [11], in assay [12], in assay [13] and in [14] was “inactive” in each case. The Potency result in assay [15], in assay [16], in assay [17] and in [19] was “inactive” throughout. The Potency in assay [5] is 2760 nM (active).
With `CCC(=O)OCCc1ccccc1`, the Potency entry in assay [18], in [1], in [3], in [4], in [5] and in assay [6] was “inactive” throughout. The Potency result in assay [7], in assay [8], in [10], in assay [11], in [12] and in [13] was “inactive” throughout. Besides, the Potency entry in [14], in assay [15], in [16], in [17], in assay [19] and in [20] was “inactive” throughout.
